Source: PubChem BioAssay
Only a selection was taken, and hits are over-represented in it overall.
Pf Dd2 inh = inhibitors of Plasmodium falciparum Dd2 growth | Potency, µM (titrated, usually from 28.9 µM), actives largely listed as inhibitors | 4.3% of 120,000 active | AID 1347417 | P. falciparum Dd2 growth, SYBR Green, 72 h; active = well fitted inhibition curve with a large enough effect; note: nearly all actives have a fitted effect of over 65% in size
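Readout: SYBR Green fluorescence, 485 nm excitation, 535 nm emission, after ~16 h lysis at 37C. Before that, Dd2-infected red cells (2.5% hematocrit) grew 72 h with compound, 29 uM top final concentration.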
A number is an active result; n = inactive; [ ] = another dose, or the depositor's remark.

SMILES	Pf Dd2 inh
Cc1sc(NC(=O)COc2ccc(C(C)(C)C)cc2)c(C(=O)OC(C)C)c1C	n
COc1ccc(-c2ccc(NS(=O)(=O)c3ccc(F)c(C(F)(F)F)c3)cc2)nn1	n
COc1cccc(CN2CCOc3ccc(C(=O)NCc4ccc(C)cc4)cc3C2)c1	n
CCc1nc(-c2c3n(c(=O)n(CC(=O)Nc4ccccc4OC)c2=O)CCCCC3)no1	n
CN1CCN(c2cc(=O)c3ccnc(-c4ccc(Cl)cc4)c3o2)CC1	n
O=C1c2[nH]nc(-c3ccccc3O)c2C(c2cccc(Br)c2)N1Cc1ccncc1 (configuration not stated)	n
O=C(NCc1ccco1)N1CCCC2(C1)Nc1cccnc1NC2=NCc1ccccc1 (configuration not stated)	n[5.79 µM]
CS(=O)(=O)NC[C@H]1OC[C@@H](NCc2ccccn2)[C@@H]1O	n
CCc1ccc(OCC(=O)NCC(c2ccc(Cl)cc2)N2CCOCC2)cc1 (configuration not stated)	11µM
COc1ccc(NC(=O)N2CCCC(c3nc(C4CCOCC4)no3)C2)cc1 (configuration not stated)	n
N#Cc1cccc(CN2CCCOCCNC(=O)CC2)c1	n
O=C(CC(c1ccccc1)c1ccccc1Cl)N(Cc1cccnc1)C1CC1 (configuration not stated)	13µM
CCS(=O)(=O)c1ncc(N(Cc2ccco2)Cc2sccc2C)c(C(=O)Nc2cc(C)ccc2C)n1	5.6µM
COC[C@@H]1[C@H](C(=O)Nc2ccc(F)cc2F)CCC(=O)N1C	n
CCOC(=O)C1(Cc2ccccc2)CCCN(S(=O)(=O)c2ccc(OC)c(OC)c2)C1 (configuration not stated)	n
O=C(Cn1nc2c(cc1=O)CCCC2)NCCc1c[nH]c2ccc(F)cc12	n
O=C(O)c1ccc(CN2Cc3[nH]cnc3C[C@H]2c2nc(-c3ccc4ccccc4c3)no2)cc1	n
Cc1ccc(-n2cc(-c3ccccc3)c3c(N4CCC(C)CC4)ncnc32)cc1Cl	n
CCOc1ccc(NC(=O)Cn2c(=O)n(CCc3ccccc3)c(=O)c3c4c(sc32)CCCC4)cc1	n
CCCN1CCC(N2CCCC(Cc3ccccc3)(C(=O)OCC)C2)CC1 (configuration not stated)	5µM
COc1ccc(-c2nc3c(c(=O)[nH]2)CCN(C(=O)Nc2ccc4c(c2)CCC4)C3)cc1	n
COc1ccc(C(=O)N[C@H]2CO[C@H]3[C@@H]2OC[C@H]3OC(=O)Nc2ccccc2)cc1	n
CCCOc1ccc(C2c3c(-c4ccccc4O)n[nH]c3C(=O)N2CCc2ccccc2)cc1OCC (configuration not stated)	4.47µM
COc1ccc(-c2nc3c(c(SCC(=O)Nc4cc(C)cc(C)c4)n2)Cc2c(CO)cnc(C)c2O3)cc1	n
O=C(N[C@H]1CCOC[C@H]1C1CCOCC1)c1cnc(CN2CCCC2)s1	n
SMILES	Pf Dd2 inh
Cc1cn2nnc(C(=O)NCCc3cccs3)c2c(=O)[nH]1	n
CCS(=O)(=O)N1C[C@@H]2CN(c3nccc(NC)n3)C[C@]2(C(=O)O)C1	n
O=C(c1ccccc1F)N1CCn2c(nn(-c3ccc([N+](=O)[O-])cc3)c2=O)C1	n
C[C@H]1[C@@H]2[C@@H](O)C([C@H](C)C(=O)NCc3ccco3)CC[C@@]2(C)CC[C@@H]1NC(=O)c1cncnc1 (some centres not stated)	n
Cc1nn(-c2ccccc2)c(Oc2ccccc2F)c1CCC(=O)NCc1ccco1	7.9µM
COc1ccccc1CNC(=O)c1cc2c(-c3ccc(Cl)cc3)nn(C)c2s1	n
CCn1nc(-c2ccccc2CN2CCOCC2)nc1N(C)C	n
COC(=O)N1CCCC2(C1)C(=NC1CCCC1)NC(=O)N2c1cc(F)cc(F)c1 (configuration not stated)	n
O=C(c1ccccc1)N1CCC(c2n[nH]c(=O)n2-c2ccccc2)CC1	n
O=C1NCCCCCCN(C(=O)c2ccccn2)[C@H]2CCC[C@@H]12	n
COc1ccccc1CC(=O)NC1CCN(c2cc(C(F)(F)F)ncn2)CC1	n
CCOC(=O)C1=C(C)N(Cc2ccc(C(=O)N3CCCCC3)cc2)C(=O)CC1c1cccc(C)c1 (configuration not stated)	5µM
O=C(c1ccncc1)N1CCC(Oc2nccnc2N2CCOCC2)C1 (configuration not stated)	n
CCOC(=O)c1cnn(-c2ccc(OC)cc2)c1C1CCN(C(=O)OC(C)(C)C)CC1	7.94µM
Cc1nc(CN2Cc3nc(Nc4ccc(C(F)(F)F)cc4)ccc3OCC2=O)cs1	11.2µM
O=C(c1n[nH]c(=O)c2ccccc12)N1CCN(C(=O)N2CC3CC(C2)[C@H]2CCCC(=O)N2C3)CC1 (some centres not stated)	n
COCC(=O)NC[C@H]1COCc2nc3cc(C(=O)OC)ccc3n21	n
COCc1nc2nc(-c3ccccc3)c(-c3ccccc3O)cc2n1C	4.47µM
CC(C)Oc1cc(F)cc(-c2cc(NCCO)ncn2)c1	n
Cc1ccc(S(=O)(=O)c2nnn3c2nc(NC(C)C)c2cc(Cl)ccc23)cc1C	n
COc1ccccc1-c1[nH]ncc1CN1CCC2(CC1)CC(O)CCO2 (configuration not stated)	n
O=C1NC2(CCNCC2)C(=O)N1CCCc1cccnc1	n
CCOc1ccc(NC(=O)Cn2c(=O)n(CC3CCC(C(=O)NCCc4ccccc4)CC3)c(=O)c3ccccc32)cc1 (configuration not stated)	n
O=C(NCc1ccc(OC(F)(F)F)cc1)N1CCCC(Cn2cnc3cccnc32)C1 (configuration not stated)	7.08µM
Cc1ccccc1NC1CCn2c(nc(C)c2C(=O)Nc2ccccc2)C1 (configuration not stated)	n
SMILES	Pf Dd2 inh
Cc1ccc(NC(=O)Cn2c(=O)n(Cc3ccco3)c(=O)c3ccc(C(=O)NC4CCCC4)cc32)c(C)c1	n
COCCCNC(=O)c1c(OCC(C)C)cc(=O)n2c1CCCCC2	n
CCc1ccccc1NC(=O)C1CCCN(S(=O)(=O)c2cccc3nsnc23)C1 (configuration not stated)	n
O=C(Cc1cccc(F)c1)N1CC(Oc2ccc(-c3nc(-c4ccccc4)no3)cc2)C1	n[5.79 µM]
COC1CCC12CCN(C(=O)c1cnccc1C)CC2 (configuration not stated)	n
Cc1ccc(-c2nnc(C3CN(C(=O)c4cnccn4)CC34CCOCC4)o2)cc1 (configuration not stated)	n
O=C(NCc1ccc(F)cc1)c1csc(N2CCN(c3ccccc3F)CC2)n1	n
Cn1nccc1C(=O)N1C[C@@H]2CCCN3CCC[C@@H]([C@H]23)[C@H]1CCCC(=O)NCc1ccccc1	n
CCn1ccc2oc(C)c(C(=O)NCc3ccccc3Cl)c2c1=O	n
O=C(Cn1cnc2onc(-c3ccc(Cl)cc3)c2c1=O)Nc1ccc(F)cc1	n
COc1ccc(OC)c(Nc2sc(C(=O)c3ccccc3)c(N)c2S(=O)(=O)c2ccccc2)c1	8.91µM
CCN1CCC(CCNC(=O)C2CCCN(Cc3ccncc3)CCC(=O)NCC2)CC1 (configuration not stated)	n
CC(C)OCCCNc1ncnc2sc3c(c12)CCCC3	n
O=C(NC1CCCCC1)C1CC(=O)N(c2n[nH]c3cccc(F)c23)C1 (configuration not stated)	n
CN(Cc1ccc2nsnc2c1)C(=O)c1cccc(-n2cnnc2)c1	n
CN1CC2(C1)C(=O)N(Cc1cccc(Cl)c1)C(=O)[C@@H]1C[C@@H](O)CN12	n
COc1cccc([S+](=O)([O-])N2CCn3ncc(C(=O)Nc4ccc(Cl)cc4Cl)c3C2)c1	n
Cc1cccc(C(C(=O)NCc2nn(C)c3ccc(C)cc23)N(C)C)c1 (configuration not stated)	n
